# Compound activity deposited in PubChem BioAssay by National Center for Advancing Translational Sciences (NCATS).
# KB-V1 MDR tox: KB-V1 MDR subline cytotoxicity; Potency, µM (series often up to 46.1 µM), usual class: cytotoxic; 400,000 tested, 3.4% active; KB-V1 MDR cells viability, CellTiter-Glo, 72 h; note: % is set by controls: 0 for no effect and ±100 for the full control effect; nearly all actives have a fitted effect of over 60% in size
#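 Potencies derive from concentration-effect curves fitted to normalized luminescence (CellTiter-Glo) of KB-V1 cells treated for 72 h at 37 degrees C in phenol-red-free DMEM containing 10% FBS.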
# KB-3-1 cytotox: kills parental KB-3-1 adenocarcinoma cells; Potency, µM (top dose mostly 46.1 µM), hits mostly cytotoxic; KB-3-1 viability, CellTiter-Glo ATP luminescence, 72 h; 400,000 tested, 1.4% active; note: % is set by controls: 0 for no effect and ±100 for the full control effect; nearly all actives have a fitted effect of over 60% in size
#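 Parental KB-3-1 adenocarcinoma cells in phenol-red-free DMEM with 10% FBS were pin-treated with compounds at several concentrations, incubated 72 h at 37 °C, and viability read by CellTiter-Glo luminescence; concentration-effect curves were fitted after normalization.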
# SW480 rerep: inducers of DNA re-replication in SW480 colon cancer cells | SW480 DNA re-replication, Hoechst DNA content imaging, 48 h | Potency, µM (series often up to 46.1 µM), for inactives: top-dose re-replication activation, most hits filed as activators | 340,000 tested, 1.8% active | AID 624297; note: % of control where 0% means no effect; nearly all actives have a fitted effect of over 55% in size
#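 Compounds, transferred as 23 nL by pin tool, were incubated with cells for 48 hr; DNA content per nucleus was then quantified by Hoechst staining and fluorescence plate imaging.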
# PTAP TSG101 blk: blocks PTAP/TSG101 interaction to inhibit HIV-1 budding | Q99816 | Fluorescence polarization, FITC-PTAP peptide / Tsg101 binding | Potency, µM (series often up to 115 µM), inactives show at the highest dose activity change, negative = inhibition, most hits filed as inhibitors | 340,000 tested, under 10 active | AID 493005; active = well fitted inhibition curve with a large enough effect in the main read-out, with a control signal flat, not every such curve was filed as active; inconclusive = small, poorly fitted or top-dose-only effect, or effect the other way, or a change in a side signal; inactive = no such curve, though single readings can be large or run the other way; note: % of control where 0% means no effect
# Target sequence (Q99816 whole entry, looked up): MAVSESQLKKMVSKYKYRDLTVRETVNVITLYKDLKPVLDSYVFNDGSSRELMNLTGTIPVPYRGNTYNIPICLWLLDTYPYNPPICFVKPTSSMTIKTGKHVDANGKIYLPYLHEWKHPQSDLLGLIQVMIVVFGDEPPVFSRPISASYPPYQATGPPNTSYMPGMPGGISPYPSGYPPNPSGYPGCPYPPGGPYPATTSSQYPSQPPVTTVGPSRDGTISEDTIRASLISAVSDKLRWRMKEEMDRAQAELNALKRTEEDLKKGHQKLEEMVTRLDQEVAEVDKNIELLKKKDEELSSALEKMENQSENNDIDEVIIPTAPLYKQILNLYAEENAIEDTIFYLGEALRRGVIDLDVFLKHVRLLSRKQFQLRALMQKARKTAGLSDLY
#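 FP read-out: FITC-PTAP peptide, 50 nM final, binding Tsg101 binding domain, 10 uM final; 20 min, r.t.; 10 mM HEPES pH 7.5, 0.15 M NaCl, 0.01% Tween 20, 3 mM EDTA, 0.1 mM TCEP.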
# RGS4 inhibitor: human RGS4 inhibition; Transcreener GDP fluorescence polarization, RGS4-accelerated GTP hydrolysis; Potency, µM (doses to about 114 µM), inactives show at the highest dose activity change, negative = inhibition, most hits filed as inhibitors; AID 504845; 390,000 tested, 0.039% active; P49798; note: % is set by controls: 0 for no effect and ±100 for the full control effect; nearly all actives have a fitted effect of over 75% in size
# Target sequence (P49798 whole entry, looked up): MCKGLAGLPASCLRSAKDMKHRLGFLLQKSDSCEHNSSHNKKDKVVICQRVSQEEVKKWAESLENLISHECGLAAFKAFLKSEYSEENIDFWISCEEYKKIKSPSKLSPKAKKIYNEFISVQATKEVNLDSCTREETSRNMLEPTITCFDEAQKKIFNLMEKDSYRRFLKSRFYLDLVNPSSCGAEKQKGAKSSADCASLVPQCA
#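 MLSMR compounds (23 nl, pin-transferred) preincubated 10 min at room temperature with a 500nM (2x) first reagent, then RGS4 at 900nM (2x) plus Transcreener GDP mix added; fluorescence polarization (620/688 nm) read before and after 90 min at 30 °C.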
# MCF10A rerep: inducers of DNA re-replication in MCF 10A breast cells | MCF 10A DNA re-replication, Hoechst nuclear intensity, 48 h | Potency, µM (doses to about 46.1 µM), inactives show top-dose activity, positive = re-replication, hits mostly activators | 350,000 tested, 2.9% active; note: % of control where 0% means no effect; nearly all actives have a fitted effect of over 50% in size
# Starred values were filed as active, the others as inactive; i = inactive; ? = inconclusive; . = not tested or not shown; [ ] = remark or other dose. Shown are actives, neighbours in structure and some others; about 6.6% of the full set was active somewhere. Unless noted, calls come from the whole dose curve; as a rule, active = well fitted curve in the direction sought with a large enough effect; inconclusive = small, poorly fitted or top-dose-only effect, or another doubt; inactive = no such curve, though single readings can be large; an effect the other way counts as inactive or inconclusive. Potency is the fitted concentration of half-maximal effect.
SMILES,KB-V1 MDR tox,KB-3-1 cytotox,SW480 rerep,PTAP TSG101 blk,RGS4 inhibitor,MCF10A rerep
Cc1cccc(C)c1NC(=O)C(CCc1ccccc1)n1c(=O)c(-c2cc3ccccc3[nH]2)nc2ccccc21 (stereo not given),21µM*,?,.,.,.,.
C=CC[n+]1ccc(/C=C2\C=Cc3cc(C)ccc3N2CC)c2ccccc21,i,8.2µM*,101%,-2%,-4%,?
CC(C)[C@@H]1Cc2[nH]c(=O)[nH]c(=O)c2[C@H](C)O1,18µM*,?,.,.,.,.
COc1ccc(NS(=O)(=O)c2ccc3[nH]c4c(c3c2)CCCCC4)cc1,i,i,.,.,-4%,.
CCOC(=O)C1=C(C)N(C)C(=O)NC1c1cccc([N+](=O)[O-])c1 (stereo not given),i,i,-8%,-2%,2%,?
O=[N+]([O-])c1ccc(N=Nc2c(O)[nH]c3ccc(F)cc23)cc1,?,?,?,-2%,-14%,7.3µM*
COc1ccc(OC)c(NC(=O)c2nc(S(=O)(=O)Cc3ccccc3F)ncc2Cl)c1,i,?,.,.,.,.
Cn1c2c(c(=O)n(C)c1=O)C(C(F)(F)F)(C(F)(F)F)N=C(CCC1CCCCC1)N2,?,23µM*,18%,-1%,-13%,?
O=C(CCS(=O)(=O)c1ccccc1)Nc1nc(-c2cccs2)cs1,23µM*,i,?,0%,0%,?
O=C1c2cccc(OCC(=O)N3N=C(c4cccs4)CC3c3ccc(F)cc3)c2CCN1Cc1cccnc1 (stereo not given),21µM*,i,.,-6%,-2%,?
O=C(Nc1cc(=O)c2ccccc2o1)N1CCCCC1,12µM*,i,15%,-10%,33%,?
Cc1ccccc1NC(=S)NCCc1ccccc1,16µM*,i,?,-1%,9%,?
CN(C)c1cc[n+](CC(=O)Nc2cc(C(F)(F)F)ccc2Cl)cc1,i,i,?,-17%,18%,?
Cc1ccc2c(c1)c1c(c(=O)n(-c3cccc(Cl)c3)c(=O)n1CC(=O)Nc1c(C)cccc1C)n2C,i,i,.,.,8%,.
CCOC(=O)c1c(NC(=O)CSc2nc3ccccc3[nH]2)sc2c1CC(C)(C)NC2(C)C,i,?,16µM*,0%,8%,?
O=C(NCCc1ccccc1)c1nc2c(nnn2Cc2ccccc2Cl)c(=O)[nH]1,15µM*,i,-6%,-10%,22%,48%
O=C1c2ccccc2NC(c2ccc(-c3cccc([N+](=O)[O-])c3)o2)N1O (stereo not given),2.3µM*,?,25%,-1%,3%,20%
COc1ccc([C@@H]2C[C@@H](c3ccccc3)Oc3cc(OC)c(OC)c(OC)c32)cc1,?,i,-4%,.,15%,1.2µM*
COc1ccc(S(=O)(=O)N2CCCCCC2)cc1N(C)S(=O)(=O)c1ccccc1,?,i,0%,-1%,18%,12µM*
Cc1ccccc1OCCSc1nc(N(C)C)nc(N(C)C)n1,i,i,-17%,-6%,-2%,1%
COC(=O)c1ccc(OCC2c3cc(OC)c(OC)cc3CCN2C(=O)c2ccco2)cc1 (stereo not given),6.5µM*,i,-7%,-3%,-18%,?
CCOc1ccccc1NC(=O)Nc1ccc2c(c1)OCO2,i,i,-3%,1%,-15%,14%
Cc1ccc(NC(=O)c2cn(-c3ccccc3)nc2-c2ccccc2)cc1,?,i,.,.,6%,.
CNc1ccc(Br)cc(C(=O)/C=C/c2cccc(OC)c2OC)c1=O,i,i,-19%,-4%,-20%,1%
O=C(/C=C/c1ccco1)Nc1cccnc1,i,i,-17%,-5%,-12%,-12%
SMILES,KB-V1 MDR tox,KB-3-1 cytotox,SW480 rerep,PTAP TSG101 blk,RGS4 inhibitor,MCF10A rerep
Nc1ccc(C(=O)N/N=C/c2sc(N3CCOCC3)nc2-c2ccccc2)cc1,i,i,-8%,1%,-20%,15%
Cc1nn(CCCC(=O)NCc2ccccc2)c(=O)c2cc3sccc3n12,.,.,.,.,22%,.
CCOCC(=O)Nc1nc2ccc(OC)cc2s1,i,i,-9%,2%,18%,-13%
CCOC(=O)/C(=C/C=C/c1ccccc1)NC(=O)c1ccccc1,i,i,0%,3%,-16%,3%
Cc1cc(C)n2c(Nc3cccc(C(F)(F)F)c3)c(-c3ccsc3)nc2n1,i,i,.,.,-1%,.
O=C(Nc1cccs1)Nc1cc(C(F)(F)F)ccc1Cl,.,.,.,.,-24%,.
Cc1cccc(NC(=O)COc2cccc3c2CCN(C)C3=O)c1C,?,i,-3%,-3%,7%,0%
CCOC(=O)c1cnc(-n2cc(C)cn2)nc1Nc1ccccc1OCC,1.2µM*,?,-4%,0%,-4%,10%
CCOC(=O)c1c(C)[nH]c(C(=O)COC(=O)CCSc2ccccc2)c1C,1.6µM*,?,14%,-4%,-25%,29%
CCOC(=O)C1(Cc2ccc(Cl)cc2)CCN(C(=O)CCc2ccncc2)CC1,4.1µM*,i,?,-10%,33%,19%
O=C(/C(=C/O)N=Nc1ccc(Cl)cc1)c1ccncc1,i,13µM*,?,-3%,-1%,?
O=C(CCCN1C(=O)c2cccnc2Oc2ccc(Cl)cc21)NCc1ccccc1F,i,i,.,.,9%,.
CCn1c(CNc2nc3ccccc3n2C(C)C)nc2ccccc21,12µM*,i,-1%,-9%,16%[11.4 µM],-4%
O=C(c1cccc(F)c1)N1CCC(c2c[nH]c3ccccc23)(c2c[nH]c3ccccc23)CC1,i,i,.,.,-15%,.
COc1ccccc1NC(=O)/C(C#N)=C/C=C/c1ccco1,?,1.5µM*,0.92µM*,-7%,-40%,8.2µM*
